Screening data from PubChem.
FLuc modulator: inhibits or activates purified firefly luciferase, miR-21 counter-screen; purified FLuc, Km substrates, luminescence inhibition; 6.9% of 360,000 active; P08659; AID 588342; Potency, µM (series often up to 57.5 µM), without a hit: top-dose activity change, negative = inhibition, most hits filed as inhibitors;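 also: plate controls were vehicle for no effect and reference inhibitor for full effect; nearly all actives have a fitted effect of over 55% in size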
Target sequence (P08659 whole entry, looked up): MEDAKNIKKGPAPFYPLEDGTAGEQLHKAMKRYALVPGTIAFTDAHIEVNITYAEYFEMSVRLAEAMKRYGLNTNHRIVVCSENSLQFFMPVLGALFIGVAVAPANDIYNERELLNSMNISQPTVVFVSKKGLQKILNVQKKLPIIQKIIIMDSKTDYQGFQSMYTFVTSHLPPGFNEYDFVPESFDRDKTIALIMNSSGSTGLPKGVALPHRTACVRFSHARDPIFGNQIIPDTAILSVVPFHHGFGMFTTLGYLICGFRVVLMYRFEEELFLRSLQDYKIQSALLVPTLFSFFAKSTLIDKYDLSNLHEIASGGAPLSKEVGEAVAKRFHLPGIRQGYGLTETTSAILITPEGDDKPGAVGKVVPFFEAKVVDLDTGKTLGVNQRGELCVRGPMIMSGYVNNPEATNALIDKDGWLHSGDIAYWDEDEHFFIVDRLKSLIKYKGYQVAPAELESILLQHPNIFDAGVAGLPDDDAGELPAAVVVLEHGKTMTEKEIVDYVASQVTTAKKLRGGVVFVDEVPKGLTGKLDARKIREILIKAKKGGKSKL
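Biochemical qHTS of compounds, final roughly 60 µM downward over six points, against 10 nM purified firefly luciferase using Km concentrations of substrates (10 uM D-luciferin, 10 uM ATP) in Tris acetate pH 7.5 buffer; luminescence output.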
ELG1 genotoxic: induces genotoxicity in HEK293T cells with luciferase-tagged ELG1; HEK293T ELG1-luciferase reporter, luminescence, 16 h; Potency, µM (doses to about 46 µM), inactives show at the top dose activity change, positive = activation, hits mostly activators; 1.3% of 330,000 active; also: % of control where 0% means no effect; nearly all actives have a fitted effect of over 60% in size
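ELG1-luciferase HEK293T cells, 2,000/well; compound pinned in; 16 hr, 37 °C, 5% CO2; ONE-Glo, 30 min RT; luminescence on CCD imager.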
SMN2 splice enh: SMN2 splice variant enhancement; HEK293 SMN2-luciferase splicing reporter, luminescence, 30-36 h; Potency, µM (top dose mostly 46.1 µM), for inactives: at the highest dose activity change, positive = activation, hits mostly activators; 2.8% of 210,000 active; also: % of control where 0% means no effect; nearly all actives have a fitted effect of over 55% in size
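HEK293 cells carry an SMN2 minigene-luciferase reporter in which exon 7 inclusion puts luciferase in frame. Cells were seeded at 2000 cells/well, attached for 10-12 hours, then exposed to compounds for 30-36 hours at 37C before ONE-Glo luminescence.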
NPC1 promoter act: activators of NPC1 promoter | 2.4% of 320,000 active | Potency, µM (highest dose often 9.22 µM), inactives show at the top dose activation, actives largely listed as activators | AID 485313 | Huh7 NPC1 promoter luciferase reporter, 24 h; also: % of control where 0% means no effect; nearly all actives have a fitted effect of over 60% in size
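Huh7 cells stably carrying NPC1 promoter–luciferase, plated in Opti-MEM with 10% FBS for 2 h, were exposed to compound in DMSO for 24 h at 37 °C; luciferase reagent was added for 10 min and luminescence read.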
Rab9 promoter act: activators of Rab9 promoter | Potency, µM (highest dose often 9.22 µM), without a hit: at the highest dose activation, negative = inhibition, actives largely listed as activators | Huh7 Rab9 promoter-luciferase reporter, luminescence, 24 h | 2.8% of 320,000 active; also: % of control where 0% means no effect; nearly all actives have a fitted effect of over 60% in size
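Cells were plated at 1500 per well in reduced-serum medium with 10% FBS and left 2 h. Compound in DMSO was then added for 24 h at 37 °C. Reporter signal was read by luminescence after 10 min with luciferase detection reagent.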
* hit, by the source's call; ? = inconclusive; . = no result given; [ ] = remark or other dose. An excerpt weighted towards active compounds, which were near 7.4% of everything screened. Calls follow the shape of the dose curve; as a rule, active = well fitted curve in the direction sought with a large enough effect; inconclusive = small, poorly fitted or top-dose-only effect, or another doubt; inactive = no such curve, though single readings can be large; an effect the other way counts as inactive or inconclusive. Potency is read from the fitted curve at half-maximal effect.

SMILES	FLuc modulator	ELG1 genotoxic	SMN2 splice enh	NPC1 promoter act	Rab9 promoter act
CN1CCc2c(cc(O)c(O)c2Cl)C(c2cccc(Cl)c2)C1 (stereo not drawn)	.	.	-1%	.	.
CCOC(=O)c1cnc2c(N=Nc3ccccc3)c(N)nn2c1N	0.95µM*	?	16µM*	1.1µM*	1.1µM*
COc1cc(OC)cc(-c2nc(-c3cccs3)no2)c1	11µM*	-9%	26%	?	?
COc1cccc(-c2csc(NC(=O)Oc3ccccc3)n2)c1	12µM*	21%	-6%	25%	1%
N#C/C(=C(/O)COc1ccc(Cl)cc1)c1nc2ccccc2s1	24µM*	-10%	-15%	4%	-2%
CCOC(=O)C1CCN(C(=O)c2ccc3c(c2)NC(=O)/C(=C/c2ccccc2)S3)CC1	-16%	-4%	.	-6%	-5%
C[C@H](NC(=O)Nc1ccccc1F)C(=O)O	-1%	1%	?	-2%	-2%
CN1CCC(N(CCc2ccccc2)C(=O)CCC(=O)O)CC1	-3%	0%	.	1%	5%
Cc1ccc2c(c1)Cc1nc3ccccc3nc1-2	1.1µM*	-2%	?	4%	?
Cc1ccc(CNC(=O)CSc2nc3ccsc3c(=O)n2-c2ccc(C(=O)O)cc2)cc1	-2%	.	.	.	.
C=CCn1c(SCC(=O)Nc2ccc(-c3nc4ccc(C)cc4s3)cc2)nnc1-c1ccccc1	2.4µM*	?	0.79µM*	?	0.5µM*
Cc1cccc(C(=O)N/N=C/c2ccccn2)c1	19µM*	?	2µM*	?	3.5µM*
Cc1noc(C)c1CSCC(=O)Nc1cc(S(=O)(=O)N2CCOCC2)ccc1OC(C)C	10%	11%	.	-1%	-1%
CC(C)CCn1c(SCc2c(F)cccc2Cl)nc2ccsc2c1=O	3%	.	.	.	.
COc1cc(NC(=O)c2cc3ccccc3o2)ccc1NC(=O)c1ccco1	-2%	-2%	.	-5%	-10%
CCOC(=O)C1CCCN(C(=O)c2cc(-c3ccco3)nc3ccccc23)C1 (stereo not drawn)	.	2%	.	.	.
CCOc1ccc(Nc2cc3n(c(=O)n2)CCc2cc(OC)c(OC)cc2-3)cc1	13µM*	?	.	-5%	-1%[1.84 µM]
O=C(CSc1ccccc1C(=O)O)c1ccccc1	?	0%[9.26 µM]	.	21%	?
Cc1cc(OCc2nc(-c3ccc(NC(=O)c4cccnc4)cc3)no2)ccc1Cl	-3%	-4%	-5%	-1%	-11%
O=C(N/N=C/c1ccc(F)cc1)c1ccccc1	12µM*	?	18µM*	2.8µM*	2µM*
N/C(=N\OC(=O)c1ccc(=O)n(Cc2ccc(Cl)cc2)c1)c1ccccn1	-12%	0%	-12%	-9%	-1%
CCOC(=O)c1ccc(OCC(=O)c2ccc(O)cc2O)cc1	6.7µM*	?	-2%	21%	22%
O=C(NC1CCCC1)c1ccc(CSc2nc3cccnc3n2Cc2cccc(F)c2)cc1	-3%	.	.	.	.
COc1ccc(NC(=O)c2cc3ccccn3n2)cc1	2.1µM*	1.2µM*	6.3µM*	1µM*	?
COc1ccc(-c2nnc(SCC(=O)NC3CCCCC3)nc2-c2ccc(OC)cc2)cc1	4%	.	.	.	.
SMILES	FLuc modulator	ELG1 genotoxic	SMN2 splice enh	NPC1 promoter act	Rab9 promoter act
CCOC(=O)C(CC)n1nnc2sc(-c3ccccc3)cc2c1=O (stereo not drawn)	21µM*	.	-8%	.	.
CCSc1nnc(NC(=O)c2ccccc2)s1	13µM*	?	11µM*	3.5µM*	3.2µM*
COC(=O)CC1C(=O)NCCN1C(=O)CSc1nnc(Nc2ccc(C)cc2)s1 (stereo not drawn)	17µM*	7%	5%	0%	2%
O=C(CCCc1cccs1)Nc1ccc2c(c1)OCO2	11µM*	?	14µM*	2.2µM*	2.8µM*
COCCN1C(=O)c2ccc(C(=O)Nc3cccnc3)cc2C1=O	-1%	1%	.	-3%	1%
Nc1nccc(/C=C/c2ccc(Cl)cc2)n1	6µM*	?	.	1.8µM*	2.2µM*
C=CCOC(=O)N[C@@H](CCc1ccccc1)C(C(C)=O)C(C)=O	.	.	2%	.	.
O=c1oc(CCCO)cc2ccc(C#Cc3cccnc3)cc12	.	13%	.	.	.
CCC(=O)Nc1ccc(NC(=O)c2cc3ccccc3o2)c(OC)c1	?	?	.	2.5µM*	4µM*
COc1cc(C=O)ccc1OCc1ccccc1Br	9.5µM*	?	?	?	?
COc1ccc(Nc2cccc3ccccc23)cc1	27µM*	9%	.	19%	?
CCCCOC(=O)Nc1nc2ccccc2s1	1.1µM*	?	25µM*	2.8µM*	4µM*
Cc1cccc(OCC(=O)Nc2nonc2-c2ccc(Br)cc2)c1C	-5%	.	.	.	.
CC(C)Cc1ccc(C(C)C(=O)Nc2ccccc2O)cc1 (stereo not drawn)	-1%	13%	.	-11%	-31%
Cc1ccc(-c2nc(CCNC(=O)C(=O)Nc3ccc(F)cc3F)cs2)cc1	4%	.	.	.	.
Cc1ccc(S(=O)(=O)CC(=O)c2cc3cccc(C)c3oc2=O)cc1	5%	0%	.	-4%	-2%
O=C(NNC(=O)c1ccc2c(=O)n3c(nc2c1)CCC3)c1cccc(Cl)c1	-5%	1%	.	-3%	-8%
N/C(=N\OC(=O)COc1ccc(Br)cc1Cl)c1ccncc1	6.7µM*	?	11µM*	3.5µM*	3.5µM*
COc1ccc(-c2noc(-c3ccc(Cl)cc3[N+](=O)[O-])n2)cc1OC	4.3µM*	17%	25µM*	?	4µM*
O=C(CSc1nnc(NC(=O)c2c(F)cccc2F)s1)NCc1ccco1	-17%	11%	.	-3%	2%
O=C(Nc1ccc(OC(F)(F)F)cc1)c1cc2ccccn2n1	2.7µM*	.	.	.	.
NS(=O)(=O)C#Cc1ccccc1	.	.	.	-37%[46.1 µM]	-41%[46.1 µM]
CCOc1cc(/C=N/NC(=O)COc2ccc(C)cc2)ccc1OC(=O)c1cccs1	5%	4%	1%	1%	5%
Clc1cncc(Cl)c1N/N=C/c1ccncc1	?	-9%	-1%	14%	-1%
O=C(CSc1ncn(-c2ccccc2)n1)Nc1ccc2c(c1)OCCO2	?	6%	19%	1%	-2%
Fc1cccc(-c2cc3nc4c(c(NCc5ccco5)n3n2)CCCC4)c1	7.6µM*	17%	11µM*	?	?
CCc1cccc(NC(=O)CS(=O)Cc2nc(-c3ccc(C)cc3)oc2C)c1 (stereo not drawn)	-18%	-8%	-3%	-2%	-3%
COc1ccc(Cc2nc3ccc(C(=O)NC(C)c4cn(C)nc4C)cc3o2)cc1 (stereo not drawn)	-4%	-9%	.	1%	-1%
CCCc1ccc(OCc2nc(-c3ccc(NC(=O)c4ccco4)cc3)no2)cc1	13µM*	16µM*	21%	2.5µM*	?
Cc1cccc(-n2ccnc2SCC(=O)N2CCCc3ccccc32)c1C	0%	-6%	-18%	1%	-2%
